Experiment [1] is described as follows: compounds binding Alexa647 anti-His antibody – biochemical, small-molecule microarray, 635 nm fluorescence, artefact control for SMM control protein annotation, primary screen (AID 1128).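 Further: score merges feature fluorescence with signal-to-noise for each printed compound spot.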 The settings on record: higher = more signal.
The subject of experiment [2] is Human papillomavirus type 1a E7 protein (residues 1-88). The experiment in a line: HPV1a E7 small-molecule binders, primary screen, biochemical, small-molecule microarray, residues 1-88, 635 nm (AID 1129). The settings on record: small-molecule microarray binding, fluorescence 635 nm; higher = more signal.
Experiment [3] addresses Focal adhesion kinase 1 (Homo sapiens) (UniProt Q05397). The experiment in a line: PTK2 protein binding on printed compound slides – biochemical, small-molecule microarray, 635/667 nm fluorescence, BSA, DTT, primary screen (AID 1130).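 Further: composite of spot emission at 667 nm and signal to noise over triplicate slides.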 The settings on record: 635 nm fluorescence, higher = more signal.
The subject of experiment [4] is Fibrinogen (Alexa647-labelled). The experiment is described as follows: Alexa647-fibrinogen binding to printed small molecules – biochemical, small-molecule microarray, 635/667 nm fluorescence, artefact control for SMM control-protein annotation, profiling panel (AID 1131).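 Further: z-score merges 667 nm fluorescence with per-spot signal-to-noise over triplicate slides.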 The settings on record: fibrinogen-A647 binding fluorescence, higher = more signal.
For experiment [5], the target named is Follistatin (Homo sapiens) (UniProt P19883). The experiment is described as follows: FST protein binding to printed compounds – biochemical, small-molecule microarray, 635/667 nm fluorescence, primary screen (AID 1132). The settings on record: 635 nm fluorescence, higher = more signal.
Experiment [6] has as its target Fibroblast growth factor 2 (Homo sapiens) (UniProt P09038). The experiment is described as follows: basic fibroblast growth factor binding to printed compounds – biochemical, small-molecule microarray, 635/667 nm fluorescence, primary screen (AID 1133). The settings on record: FGF2, fluorescence 635/667, higher = more signal.
Experiment [7] is described as follows: JC-1 mitochondrial potential readout, lung cancer cells – cell-based, A549, JC-1 fluorescence, basal, 24 h, 100 nL, profiling panel (AID 1138).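 Further: A549 lung adenocarcinoma cells under basal conditions with no added stimulus; test concentration not given here.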 The settings on record: higher = more signal.
Experiment [8] concerns Lefty1. The experiment in a line: Lefty1 protein binding to printed compounds – biochemical, small-molecule microarray, 635/667 nm fluorescence, primary screen (AID 1139). The settings on record: fluorescence 635/667, higher = more signal.
Experiment [9] deals with wheat germ agglutinin (Triticum aestivum), Alexa647-labelled. The experiment is described as follows: Alexa647-WGA lectin binding to printed small molecules – biochemical, small-molecule microarray, 635/667 nm fluorescence, artefact control for SMM control-protein annotation, profiling panel (AID 1140).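 Further: score merges 667 nm feature emission with signal to noise over triplicate slides.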 The settings on record: WGA-A647 binding, 635 nm fluorescence, higher = more signal.

Experiment [10] has as its target Luciferin 4-monooxygenase (Photinus pyralis) (UniProt P08659). The experiment in a line: inhibition of purified Photinus pyralis luciferase – biochemical, luminescence, purified enzyme, 2006 set, primary screen (AID 1141).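 Further: cell-free assay with purified firefly luciferase at 100 ng per well in PBS; test concentration not given here.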 The settings on record: purified firefly luciferase, SteadyGlo luminescence, 30 min; higher = more signal, called active from +8 up or from −8 down.

Experiment [11] concerns Wnt5a (protein binding on small-molecule microarray). The experiment is described as follows: small molecules binding Wnt5a protein – biophysical, small-molecule microarray, 635/667 nm fluorescence, primary screen (AID 1142).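 Further: fluorescence read at 667 nm with signal to noise per printed feature.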 The settings on record: 635 nm fluorescence, higher = more signal.
Experiment [12] in a line: ATP-based viability of Huh7 replicon cells – cell-based, CellTiter-Glo luminescence, basal, 48 h, cytotoxicity control for HCV replication inhibitor project, primary screen (AID 1143).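 Further: Huh7 hepatoma cells carrying a hepatitis C replication reporter with no stimulus; test concentration not given here.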 The settings on record: higher = more signal, called active from +8 up or from −8 down. For orientation: A replicon is a self-replicating genome or part of one, used to study replication in cells.

Experiment [13] is described as follows: Pseudomonas biofilm growth suppression – PAO1 strain, BacTiter-Glo luminescence, LB-PBS, primary screen (AID 1144). The settings on record: P. aeruginosa PAO1 biofilm, 12 h, higher = more signal.
The nature of experiment [14]: basal CRE-LacZ reporter activity in PC12 – cell-based, unstimulated, primary screen (AID 1145). The settings on record: no forskolin, luminescence, 4.5 h, higher = more signal, called active from +8 up or from −8 down.
Experiment [15] can be described thus: forskolin-driven CRE-LacZ activity in PC12 – cell-based, CRE-LacZ reporter, forskolin-stimulated, primary screen (AID 1146).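 Further: PC12 cells with 6xCRE LacZ reporter stimulated by forskolin 10 µM; beta-galactosidase reporter signal reflecting CREB driven transcription.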 The settings on record: luminescence, 4.5 h, higher = more signal, called active from +8 up or from −8 down.
For experiment [16], the target named is Streptavidin (Streptomyces avidinii) (UniProt P22629). The experiment is described as follows: compounds binding control protein streptavidin – biophysical, small-molecule microarray, 635/667 nm fluorescence, artefact control for SMM compound annotation, primary screen (AID 1147).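 Further: signal reflects streptavidin binding to arrayed compounds as a control protein.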 The settings on record: higher = more signal.
A short description of experiment [17]: probe aInhba binding on compound microarray – biochemical, small-molecule microarray, 635/667 nm fluorescence, primary screen (AID 1148).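 Further: score merges 667nm spot fluorescence with signal-to-noise for antibody binding to printed compounds.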 The settings on record: higher = more signal.
For experiment [18], the target named is Torsin-1A (Homo sapiens) (UniProt O14656). The experiment is described as follows: TOR1A wild-type binding on microarray – cell lysate, small-molecule microarray, lysate, 635/667 nm, primary screen (AID 1149). The settings on record: COS7 hTOR1A-WT lysate, 635 nm fluorescence, higher = more signal.
The target is the same in experiment [19]. The experiment is described as follows: torsin A mutant lysate binding on microarrays – cell lysate, small-molecule microarray, COS7 lysate, 635/667 nm fluorescence, primary screen (AID 1150).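 Further: score pools 667 nm emission and signal to noise measuring lysate protein binding.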 The settings on record: COS7 hTOR1A mutant lysate, 635 nm fluorescence, higher = more signal.
Experiment [20] relates to Sonic hedgehog protein (Shh). The experiment is described as follows: Sonic hedgehog microarray binding compounds – biochemical, small-molecule microarray, 635/667 nm fluorescence, primary screen (AID 1151).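 Further: Shh protein binding to compounds spotted on small-molecule microarray slides; score combines spot fluorescence intensity with signal-to-noise across triplicate slides.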 The settings on record: 635 nm fluorescence, higher = more signal.

Calls of active or inactive are those of the source. Unless noted, how the calls were made is not given here.

Luciferin 4-monooxygenase (Photinus pyralis), sequence (P08659 whole entry, looked up): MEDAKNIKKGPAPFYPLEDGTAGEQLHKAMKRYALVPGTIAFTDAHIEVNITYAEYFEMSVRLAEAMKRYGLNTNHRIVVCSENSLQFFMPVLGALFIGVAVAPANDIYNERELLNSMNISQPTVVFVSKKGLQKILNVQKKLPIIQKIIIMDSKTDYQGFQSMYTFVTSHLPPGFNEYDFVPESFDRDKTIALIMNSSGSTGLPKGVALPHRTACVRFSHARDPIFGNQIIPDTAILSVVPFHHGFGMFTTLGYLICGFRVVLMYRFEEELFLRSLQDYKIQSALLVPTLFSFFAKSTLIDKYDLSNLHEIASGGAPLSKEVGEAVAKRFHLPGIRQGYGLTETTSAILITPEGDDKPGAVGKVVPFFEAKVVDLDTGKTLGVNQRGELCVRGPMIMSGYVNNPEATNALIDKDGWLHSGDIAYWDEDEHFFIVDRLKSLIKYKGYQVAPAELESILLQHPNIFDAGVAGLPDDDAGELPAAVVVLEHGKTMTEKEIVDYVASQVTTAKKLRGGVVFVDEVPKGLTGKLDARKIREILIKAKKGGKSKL
Streptavidin (Streptomyces avidinii), sequence (P22629 whole entry, looked up): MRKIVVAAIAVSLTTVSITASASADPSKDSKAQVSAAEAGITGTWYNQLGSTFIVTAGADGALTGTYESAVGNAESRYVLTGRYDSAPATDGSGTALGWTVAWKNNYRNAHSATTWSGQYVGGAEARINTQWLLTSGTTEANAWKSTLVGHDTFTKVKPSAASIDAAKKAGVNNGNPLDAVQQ
Focal adhesion kinase 1 (Homo sapiens), sequence (Q05397 whole entry, looked up): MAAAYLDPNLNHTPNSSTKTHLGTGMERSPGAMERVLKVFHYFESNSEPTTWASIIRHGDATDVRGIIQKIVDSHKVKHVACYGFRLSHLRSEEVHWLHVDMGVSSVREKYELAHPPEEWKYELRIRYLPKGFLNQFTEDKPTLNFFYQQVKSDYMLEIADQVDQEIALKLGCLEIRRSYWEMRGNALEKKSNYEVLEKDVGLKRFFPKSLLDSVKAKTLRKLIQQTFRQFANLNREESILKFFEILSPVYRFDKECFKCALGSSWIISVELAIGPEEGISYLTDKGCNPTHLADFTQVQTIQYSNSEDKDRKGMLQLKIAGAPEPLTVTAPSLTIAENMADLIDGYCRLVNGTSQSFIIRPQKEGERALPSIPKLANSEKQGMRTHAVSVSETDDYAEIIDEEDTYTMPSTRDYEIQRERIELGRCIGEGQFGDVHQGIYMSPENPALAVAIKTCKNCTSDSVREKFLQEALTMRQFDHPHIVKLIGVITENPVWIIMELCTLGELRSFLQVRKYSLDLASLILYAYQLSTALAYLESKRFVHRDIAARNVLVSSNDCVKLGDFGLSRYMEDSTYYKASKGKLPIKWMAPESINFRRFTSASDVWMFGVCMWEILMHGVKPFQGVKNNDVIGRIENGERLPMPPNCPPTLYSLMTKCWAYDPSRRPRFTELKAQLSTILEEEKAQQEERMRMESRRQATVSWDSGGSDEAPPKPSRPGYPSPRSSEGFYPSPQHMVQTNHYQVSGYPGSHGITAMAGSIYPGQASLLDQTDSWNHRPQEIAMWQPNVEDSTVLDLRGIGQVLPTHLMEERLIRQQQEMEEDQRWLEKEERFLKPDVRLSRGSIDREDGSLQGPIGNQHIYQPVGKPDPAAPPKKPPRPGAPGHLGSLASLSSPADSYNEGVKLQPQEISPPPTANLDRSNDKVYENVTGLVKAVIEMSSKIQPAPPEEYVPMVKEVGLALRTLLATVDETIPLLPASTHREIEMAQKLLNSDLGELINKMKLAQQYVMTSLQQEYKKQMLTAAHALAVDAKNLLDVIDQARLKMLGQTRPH
Fibroblast growth factor 2 (Homo sapiens), sequence (P09038 whole entry, looked up): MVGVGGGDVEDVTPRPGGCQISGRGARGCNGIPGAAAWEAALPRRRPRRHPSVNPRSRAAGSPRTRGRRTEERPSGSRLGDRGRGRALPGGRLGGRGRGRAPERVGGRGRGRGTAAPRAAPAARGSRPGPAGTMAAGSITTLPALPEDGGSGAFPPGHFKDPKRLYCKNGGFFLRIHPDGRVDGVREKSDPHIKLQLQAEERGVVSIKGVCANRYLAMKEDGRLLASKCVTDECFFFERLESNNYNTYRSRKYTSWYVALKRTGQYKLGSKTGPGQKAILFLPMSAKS
Follistatin (Homo sapiens), sequence (P19883 whole entry, looked up): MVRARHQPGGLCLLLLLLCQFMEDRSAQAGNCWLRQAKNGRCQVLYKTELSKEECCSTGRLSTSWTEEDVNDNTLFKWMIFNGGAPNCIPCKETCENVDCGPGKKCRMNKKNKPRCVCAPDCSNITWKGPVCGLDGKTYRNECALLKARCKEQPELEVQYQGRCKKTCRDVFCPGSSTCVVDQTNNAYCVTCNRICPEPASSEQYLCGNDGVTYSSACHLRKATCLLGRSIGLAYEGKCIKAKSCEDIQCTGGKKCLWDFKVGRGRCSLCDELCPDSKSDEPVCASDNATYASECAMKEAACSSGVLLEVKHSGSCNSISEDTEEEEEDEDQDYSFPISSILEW
Torsin-1A (Homo sapiens), sequence (O14656 whole entry, looked up): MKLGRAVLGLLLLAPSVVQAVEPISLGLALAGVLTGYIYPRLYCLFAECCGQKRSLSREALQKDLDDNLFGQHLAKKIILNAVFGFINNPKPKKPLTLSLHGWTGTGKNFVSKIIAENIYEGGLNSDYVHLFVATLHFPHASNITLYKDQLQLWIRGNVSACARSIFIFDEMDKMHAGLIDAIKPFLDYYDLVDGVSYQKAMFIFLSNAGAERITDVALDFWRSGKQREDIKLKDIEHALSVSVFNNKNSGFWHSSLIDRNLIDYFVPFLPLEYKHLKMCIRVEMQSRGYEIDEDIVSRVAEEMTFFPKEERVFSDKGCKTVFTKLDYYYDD

Take `C=C(C)c1cc2c(c(CCCCCC)n1)[Si](C(C)C)(C(C)C)OC2`: the composite z-score is 0.18 in experiment [1]; -1.15 in [2]; -0.534 in experiment [3]; -1.93 in experiment [4]; -0.522 in [5]; -1.45 in [6]. The composite z-score was -0.174 in experiment [8]; -1.19 in experiment [9]; -0.712 in experiment [11]; -1.01 in experiment [16]; -0.159 in [17]; -1.74 in experiment [18]. Besides, the composite z-score in experiment [19] is -1.05; in experiment [20], -0.351. Moreover, the z-score in [7] was -1.17; in experiment [10], 0.903 (inactive); in experiment [12], -0.342 (inactive); in experiment [13] it was 0.582 (inactive); in experiment [14], 0.367 (inactive); in experiment [15], 0.0246 (inactive).
`CC(C)C[C@@H]1NC(=O)[C@@H]2C[C@H](C(=O)NCCCCN(C)C)[C@H](c3cccc(OCCO)c3)N2C1=O`: the composite z-score in experiment [1] is -0.421; in experiment [2] it was -0.46; in [3], 0.392; in experiment [4] it was -1.81; in [5], 0.787; in [6] it was 0.549. Further, the composite z-score is 0.24 in [8]; 0.779 in experiment [9]; -0.179 in experiment [11]; -0.911 in [16]; 0.0108 in [17]; 0.352 in [18]. The composite z-score worked out at 0.718 in experiment [19] and 1.24 in experiment [20]. Moreover, the z-score was -0.57 in [7]; 0.857 (inactive) in experiment [10]; -0.193 (inactive) in [12]; -1.25 (inactive) in experiment [13]; -0.817 (inactive) in [14]; 0.645 (inactive) in experiment [15].
For the compound `CCOC(=O)C[C@H]1[C@H](OC(=O)c2ccccc2-c2ccccc2)[C@@H](NC(=O)C2CCCCC2)c2cc(OCCCO)ccc2N1C(=O)Cc1ccc(OC)cc1`, the composite z-score in experiment [1] was 0.0271; in experiment [2], -0.525; in [3], 0.559; in experiment [4], -0.873; in experiment [5] it was -0.211; in [6], -0.377. Moreover, the composite z-score is 0.442 in experiment [8]; 0.752 in [9]; 0.0136 in experiment [11]; 0.0611 in experiment [16]; -0.0736 in [17]; -0.0183 in experiment [18]. In addition, the composite z-score in [19] was 0.307; in experiment [20], -0.0275. Moreover, the z-score in [7] was 1.58; in experiment [10] it was 0.0079 (inactive); in experiment [12], -0.226 (inactive); in [13], 0.642 (inactive); in [14], 4.65 (inactive); in experiment [15] it was 0.899 (inactive).
For the compound `C[C@H]1NC(=O)[C@@]23C(=O)N[C@@H](Cc4ccccc4)C2[C@H](C)[C@@]2(C)O[C@H]2C3/C=C/C/C=C\CNC(=O)[C@H](Cc2ccccc2)NC1=O` (stereo not given in full), the composite z-score in experiment [1] is 0.624; in experiment [2], -0.0861; in experiment [3], -0.219; in experiment [4] it was 0.617; in [5], 0.884; in experiment [6], 0.811. Besides, the composite z-score is 0.942 in experiment [8]; 0.404 in experiment [9]; 0.0319 in experiment [11]; -0.178 in experiment [16]; -0.0963 in [17]; -0.2 in experiment [18]. Besides, the composite z-score was 0.113 in experiment [19] and 1.63 in experiment [20]. Besides, the z-score is -0.0755 in experiment [7]; -0.203 (inactive) in [10]; -0.945 (inactive) in experiment [12]; -0.773 (inactive) in experiment [13]; -0.508 (inactive) in [14]; -0.0421 (inactive) in experiment [15].
`CCCCCCCCCCC(O)C1C=CC2C(=O)N(C)C(=O)C2N1Nc1ccc([N+](=O)[O-])cc1[N+](=O)[O-]` (stereo not given): the composite z-score is 1.38 in [1]; 1.21 in [2]; 0.851 in experiment [3]; 0.949 in experiment [4]; 0.0686 in experiment [5]; -0.597 in [6]. Also, the composite z-score is -0.524 in [8]; 1 in experiment [9]; 0.218 in experiment [11]; 1.12 in [16]; 0.211 in [17]; -0.257 in [18]. In addition, the composite z-score in [19] is 0.565; in experiment [20], -0.412. Further, the z-score in experiment [7] is 1.68; in [10], 0.581 (inactive); in experiment [12], -0.646 (inactive); in experiment [13], 0.322 (inactive); in experiment [14], 0.44 (inactive); in experiment [15] it was 0.932 (inactive).

Source of the values: PubChem BioAssay.
